Screening data from PubChem BioAssay.
A selection: hits, their analogues and other compounds. The true share with any hit is near 18%.
TDP1 cell noCPT – qHTS for Inhibitors of human tyrosyl-DNA phosphodiesterase 1 (TDP1): qHTS in cells in absence of CPT. DT40 Tdp1-/- hTDP1 cells, no CPT, ATP luminescence, 48 h. Potency, µM (top dose mostly 46.2 µM), inactives show at the top dose activity change, negative = growth inhibition, most hits filed as inhibitors. 15% of 420,000 active. AID 686978, 2013; further: potency means the concentration at half of the fitted maximal effect; nearly all actives have a fitted effect of over 55% in size
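Chicken DT40 Tdp1-/- cells stably complemented with human TDP1 were seeded at 400 cells/well with DMSO in place of 20 nM camptothecin. After compound pinning, cells grew at least 48 hr at 37 °C; viability read by CellTiter-Glo luminescence.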
RORgamma inh – ROR gamma (mouse) transcription inhibition. P51450. Drosophila S2 Gal4-RORgamma UAS-luciferase reporter, 20 h. Potency, µM (top dose mostly 53.6 µM), for inactives: at the highest dose activity change, negative = inhibition, most hits filed as inhibitors. 5.4% of 310,000 active. AID 2551; further: potency means the concentration at half of the fitted maximal effect; nearly all actives have a fitted effect of over 60% in size
Target sequence (P51450 whole entry, looked up, the tested form may be a part): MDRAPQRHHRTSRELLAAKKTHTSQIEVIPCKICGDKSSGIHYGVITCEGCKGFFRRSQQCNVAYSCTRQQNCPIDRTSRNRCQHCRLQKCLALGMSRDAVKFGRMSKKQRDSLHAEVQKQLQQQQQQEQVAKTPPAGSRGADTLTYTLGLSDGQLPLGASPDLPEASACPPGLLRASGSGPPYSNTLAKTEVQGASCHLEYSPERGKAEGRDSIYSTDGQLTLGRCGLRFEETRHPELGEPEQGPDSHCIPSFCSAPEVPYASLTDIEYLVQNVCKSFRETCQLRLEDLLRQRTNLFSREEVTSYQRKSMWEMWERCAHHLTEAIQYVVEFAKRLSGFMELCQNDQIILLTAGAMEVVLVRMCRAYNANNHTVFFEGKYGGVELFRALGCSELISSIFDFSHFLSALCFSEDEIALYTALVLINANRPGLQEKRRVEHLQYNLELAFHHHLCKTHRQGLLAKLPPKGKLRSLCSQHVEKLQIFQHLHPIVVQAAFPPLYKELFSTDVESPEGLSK
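Stable Schneider cell line, Gal4 DNA-binding domain fused to ROR gamma, UAS-luciferase. Cmpd 1 hr RT → CuSO4 700 uM final → 20 hr RT → luciferase reagent 10 min → luminescence.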
IL-1B inflam inh – inflammasome signaling inhibition, IL-1 beta readout; 4.7% of 360,000 active; THP-1 LPS/ATP IL-1B secretion, AlphaLISA, 16 h; stronger effect = lower value; activity change, % at 57.5 µM; in the data active means activity change below about -50%; inconclusive means mostly about -30% to -49%
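THP-1 cells pretreated 1 hr with compounds (up to 57.5 uM final), then stimulated with LPS (250 ng/mL final) plus ATP (1.25 mM final); secreted IL-1B measured by AlphaLISA after 16 hr, decreased signal indicating inhibition.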
TDP1 cell CPT – DT40-hTDP1 cell growth loss with CPT. chicken DT40 Tdp1-/-;hTDP1 cells + 20 nM CPT, ATP luminescence, 48 h. Potency, µM (titrated, usually from 46.2 µM), for the others: at the top dose activity change, negative = growth inhibition, usual class: inhibitors. 12% of 420,000 active. AID 686979; further: potency means the concentration at half of the fitted maximal effect; nearly all actives have a fitted effect of over 55% in size
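Chicken DT40 Tdp1-/- cells stably complemented with human TDP1 were seeded at 400 cells/well in medium containing 20 nM camptothecin, exposed to pin-transferred compounds, and grown at 37 °C for at least 48 hr. Viability was read as ATP luminescence.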
VP16 counter – counter-screen for ROR gamma inhibitors: Gal4-VP16 reporter | Drosophila S2 Gal4-VP16 UAS-luciferase, luminescence, 20 h | Potency, µM (series often up to 53.6 µM), for inactives: at the highest dose activity, negative = inhibition, actives largely listed as inhibitors | 3.5% of 310,000 active | AID 2546;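 further: Gal4-VP16 expression switched on by copper sulfate through the metallothionein promoter; potency means the concentration at half of the fitted maximal effect; nearly all actives have a fitted effect of over 50% in size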
LDHA inh – LDHA (human) enzyme inhibition; P00338; purified LDHA, NADH/diaphorase-resazurin fluorescence; stronger effect = lower value; activity change, % (values are at about 110 or 230 µM); 0.15% of 480,000 active; AID 1347041; in the data active means activity change below about -30%; inconclusive means mostly about -25% to -30%;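 further: plate controls were DMSO wells for no effect and wells without enzyme for full effect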
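Human LDH5 at 2 nM final in Tris HCl pH 7.4 with 0.06 mM NADH and 0.2 mM pyruvate, reacted 5 minutes at room temperature. Remaining NADH coupled via diaphorase/resazurin; resorufin fluorescence read at 0 and 20 minutes, normalized to enzyme-free and DMSO wells.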
An asterisk follows results filed as active; ? = inconclusive; . = no result given; [ ] = dose if it differs, or a comment. Unless noted, the call rests on the fitted dose curve; in most records, active means well fitted curve in the direction sought with a large enough effect; inconclusive means small, poorly fitted or top-dose-only effect, or another doubt; inactive means no such curve, though single readings can be large; an effect the other way counts as inactive or inconclusive. Unless noted, on the % scale 0 is the no-effect control and ±100 the full control effect.

SMILES	TDP1 cell noCPT	RORgamma inh	IL-1B inflam inh	TDP1 cell CPT	VP16 counter	LDHA inh
COc1ccc(OC)c(-c2c3c([nH]c(=S)c2C#N)CCCC3)c1	-30%	16µM*	47	1%	?	-3
CCOC(=O)C1=C[C@@H](CC)N(S(=O)(=O)c2ccc(C)cc2)[C@H]1c1ccccc1	15µM*	.	12	23µM*	.	-2
CCCn1c(SCC(N)=O)nc2c1c(=O)[nH]c(=O)n2C	.	.	.	.	.	14
Cc1nnc(SCc2nc(-c3ccc(Cl)cc3)no2)n1-c1ccc(F)cc1	26µM*	.	.	?	.	2
Cc1ccc2nc3n(c(=O)c2c1)CCCCC3	10%	27%	-9	1%	-10%	-2
Cc1ccccc1CNC(=O)C1CCN(c2nnc(N3CCCC3=O)s2)CC1	-1%	-13%	-5	4%	0%	-8
CCCCCCCCCC[n+]1ccc(/C=C/c2c[nH]c3ccccc23)cc1	0.11µM*	.	.	0.32µM*	.	.
O=C(NC(=S)NCc1ccccc1)C1CCCCC1	21µM*	1.6µM*	31	18µM*	7.1µM*	-5
O=C(Nc1ccc2c3c(cccc13)CC2)c1ccc(Cl)cc1	.	.	.	.	.	-1
C/C(=N\NC(=S)Nc1ccccc1C)c1ccc(O)cc1	?	10µM*	-2	?	?	-6
C[C@H](O)[C@@H]1CN2CCc3c([nH]c4ccc(-c5ccc6c(c5)OCO6)cc34)[C@@H]2C[C@@H]1N(C)C(=O)Nc1ccc(F)cc1	5.2µM*	.	-10	2.9µM*	.	4
O=C(CSc1nnc(N2CCCC2)n1-c1cccc(Cl)c1)N1CCN(c2ccccn2)CC1	21µM*	.	-24	?	.	0
COc1ccc(CNC(=O)Cc2nc(-c3cccs3)oc2C)cc1	.	.	.	.	.	-1
Cc1oc2cc(OCC(=O)N3CCC(C(N)=O)CC3)ccc2c(=O)c1Oc1ccccc1	.	.	.	.	.	2
Cc1ccc(NC(=O)c2ncn(CCCN[C@H](C)c3cccc4ccccc34)n2)cc1C	15µM*	.	-4	16µM*	.	-16
Cc1cc(C(=O)COc2cccnc2[N+](=O)[O-])c(C)n1-c1ccccc1F	9.2µM*	13%	-5	18µM*	?	0
Cc1ccc(S(=O)(=O)N2CCN(S(=O)(=O)c3ccccc3)C2c2ccc(N(C)C)cc2)cc1 (stereo not drawn)	?	29%	10	16µM*	1%	-9
CCn1c(CNc2ccc(C)cc2)nnc1SCC(=O)NCc1ccccc1	-18%	-18%	19	-18%	13%	18
COc1cc(NC(=O)c2cccnc2Sc2ccc(Cl)cc2)cc(OC)c1OC	?	?	1	?	0%	-5
CCc1ccc(-c2nc(C(N)=O)c3[nH]c(=O)n(-c4ccccc4OC)c3n2)cc1	2.6µM*	?	48	2.3µM*	-5%	-18
CCOC(=O)N1CCN(C(=O)Nc2sc3nc4n(c(=O)c3c2C)CCC(C)CC4)CC1 (stereo not drawn)	?	0%	-6	?	-6%	-10
C#CCn1cc2c(c1-c1ccccc1)c(=O)n(C)c(=O)n2C	21µM*	.	17	16µM*	.	0
O=C(NCCc1c[nH]c2ccc(Cl)cc12)c1cccnc1	21µM*	-14%	-1	?	-2%	4
Cn1c(=O)c2sccc2n2c(CCCC(=O)Nc3ccc(Oc4ccccc4)cc3)nnc12	16µM*	.	.	?	.	-5
CCOc1ccc(CCNC(=O)C2CCCN(S(=O)(=O)c3c(C)n[nH]c3C)C2)cc1OCC (stereo not drawn)	9.2µM*	42%	3	?	-9%	-3
SMILES	TDP1 cell noCPT	RORgamma inh	IL-1B inflam inh	TDP1 cell CPT	VP16 counter	LDHA inh
COc1cc(OC)cc(C(=O)Nc2ccc(C(=O)c3ccncc3)cc2)c1	?	-19%	-24	?	-6%	-7
Cc1ccc(NC(=O)C2=C(c3ccccc3)NC(=S)NC2c2ccc(Cl)cc2)cc1 (stereo not drawn)	.	.	.	.	.	-6
CCCNC(=O)c1cnn2c(C(F)F)cc(-c3ccccc3)nc12	21µM*	.	.	21µM*	.	-6
COc1cc(NC(=O)c2cccc3c2C(=O)N(Cc2cccnc2)C3)cc(OC)c1OC	?	-26%	-56*	?	3%	-6
Nc1ccc(Cl)cc1/C(=N/Nc1ccccc1)c1ccccc1	.	.	.	.	.	19
COc1cc(OC)cc(C(=O)N[C@H](C(=O)OCC(=O)c2ccc3c(c2)NC(=O)CO3)C(C)C)c1	-15%	16%	2	22%	2%	-2
O=C(CNC(c1ccccc1)c1ccccc1)Nc1ccccc1F	?	-15%	-3	?	-2%	2
COc1ccc(-c2nc3c4ccccc4ccn3c2CN2CCOCC2)cc1OC	?	?	?	15µM*	4%	-16
O=C(O)/C(=C/c1cccc(OCc2ccccc2)c1)c1cccs1	.	.	.	.	.	8
CCCn1nc(C(=O)Nc2nc3ccc(OCC)cc3s2)c2ccccc2c1=O	.	.	.	.	.	-10
Cc1ccc(N/C(C(Cl)=C(Cl)Cl)=C(/Cl)[N+](=O)[O-])c(C)c1	16µM*	?	-18	23µM*	-13%	5
Cc1ccc(-c2noc(CN(C(=O)c3cccs3)C3CCCCC3)n2)cc1	.	.	.	.	.	11
Cc1ccc2[nH]c(C)c(CCN(Cc3cccs3)C(=S)NC(C)(C)C)c2c1	.	.	.	.	.	9
CC(OC(=O)c1ccc2c(c1)NC(=O)CS2)C(=O)Nc1cccc(C(F)(F)F)c1 (stereo not drawn)	.	.	.	.	.	4
CC(C(=O)Nc1cccc(C#N)c1)n1nc(-c2ccccc2)c2c(c1=O)CCCC2 (stereo not drawn)	-24%	.	.	?	.	0
Cc1cccc(-c2noc(CN(C(=O)c3ccc(Br)o3)C(C)C)n2)c1	-9%	-22%	-5	?	2%	-5
CCCCCCc1ccc(C(=O)NNC(=O)c2ccccc2Cl)cc1	.	.	.	.	.	1
COc1cccc(CN(C)CC(=O)Nc2cc3oc4ccccc4c3cc2OC)c1	21µM*	6%	11	23µM*	0%	4
CC(Cn1cccn1)NC(=O)c1ccc2c(c1)OCO2 (stereo not drawn)	.	.	.	.	.	-1
Cc1nc(-c2c(Cl)cccc2Cl)sc1C(=O)N1CCCC(C(=O)O)C1 (stereo not drawn)	.	.	.	.	.	12
COc1ccc(C)cc1NC(=O)CN1CCN(S(=O)(=O)c2ccc(C(C)C)cc2)CC1	16µM*	-4%	-17	?	-7%	2
Cc1nc2ccc(NC(=O)c3ccc([N+](=O)[O-])cc3)cc2[nH]1	16µM*	?	3	?	?	-5
CN1/C(=C\C(=O)CSc2nnc(N)s2)C(C)(C)c2ccccc21	21µM*	?	-7	?	-24%	-3
